Hits are enriched below; roughly 11% of the tested compounds scored in any of these assays.
HCV inh – inhibitors of hepatitis C virus infection | Potency, µM (series often up to 41.8 µM), for inactives: at the top dose activity change, negative = inhibition, actives largely listed as inhibitors | AID 651820 | Huh7.5.1 HCVcc-Cre infection, luciferase reporter, 44 h | actives 3.4% (n = 340,000)
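Infectious HCV cell culture screen: compound-treated cells (1,000/well, pre-plated 4 h) are infected with HCVcc-Cre at roughly 0.5 moi and grown 44 h. Infection is quantified by luciferase signal after 15 min substrate incubation at room temperature.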
AmpC inh no detg – blocks E. coli AmpC beta-lactamase in detergent-free assay | P00811 | AmpC nitrocefin hydrolysis, absorbance 480 nm, 0.0001% Triton | Potency, µM (doses to about 57.1 µM), without a hit: at the highest dose activity change, negative = inhibition, hits mostly inhibitors | actives 0.52% (n = 330,000) | AID 485341;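 also: plate controls were no compound for no effect and no enzyme for full effect; nearly all actives have a fitted effect of over 20% in size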
Target sequence (P00811 whole entry, looked up): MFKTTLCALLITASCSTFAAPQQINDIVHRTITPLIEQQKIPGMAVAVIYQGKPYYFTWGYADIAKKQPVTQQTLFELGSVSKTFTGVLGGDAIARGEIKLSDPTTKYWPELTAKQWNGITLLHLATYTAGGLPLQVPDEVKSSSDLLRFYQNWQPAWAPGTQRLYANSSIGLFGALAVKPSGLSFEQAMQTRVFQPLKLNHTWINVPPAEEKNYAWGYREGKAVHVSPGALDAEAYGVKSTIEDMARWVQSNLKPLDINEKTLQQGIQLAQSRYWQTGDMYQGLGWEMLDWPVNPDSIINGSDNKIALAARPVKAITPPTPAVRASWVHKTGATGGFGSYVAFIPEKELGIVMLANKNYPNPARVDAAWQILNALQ
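AmpC (5.3 nM in the dispensed reagent) in 20 mM phosphate pH 7.0 with 0.01% (detergent screen) or 0.0001% Triton X-100 was preincubated with compounds for 15 min at room temperature. Nitrocefin was then added from an 800 uM solution, and hydrolysis was followed at 480 nm.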
AmpC inh detg – blocks E. coli AmpC beta-lactamase in detergent assay | Potency, µM (highest dose often 114 µM), for the others: at the highest dose activity change, negative = inhibition, usual class: inhibitors | AmpC hydrolysis of nitrocefin, absorbance 480 nm, 0.01% Triton | P00811 | actives 0.041% (n = 370,000);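 also: 0% = no-compound wells and -100% = no-enzyme wells; nearly all actives have a fitted effect of over 25% in size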
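AmpC (5.3 nM in the dispensed reagent) in 20 mM phosphate pH 7.0 with 0.01% (detergent screen) or 0.0001% Triton X-100 was preincubated with compounds for 15 min at room temperature. Nitrocefin was then added from an 800 uM solution, and hydrolysis was followed at 480 nm.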
Pf growth 48h – inhibits P. falciparum growth in the first generation, 48 h. AID 504832. Potency, µM (top dose mostly 28.7 µM), inactives show at the top dose activity change, negative = inhibition, most hits filed as inhibitors. actives 5.9% (n = 310,000). P. falciparum luciferase growth in erythrocytes, 48 h
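Luciferase-expressing parasites in RBCs, 2% Hct / 0.1% parasitemia final; RPMI 1640 + 0.5% Albumax; 37 C, 5% CO2, one generation; luminescence read-out, lower signal = inhibition.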
Pf growth 96h – P. falciparum growth inhibition at 96 hour, primary screen for plastid delayed-death inhibitors; Potency, µM (highest dose often 28.7 µM), for inactives: top-dose activity change, negative = inhibition, most hits filed as inhibitors; P. falciparum luciferase reporter growth, 96 h; actives 6.9% (n = 320,000)
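96 h incubation, 37 C, 5% CO2, of luciferase-reporter P. falciparum-infected RBCs (2% hematocrit, 0.05% parasitemia final) with test compounds; endpoint luminescence.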
AMA1 RON2 block – disrupts binding of P. falciparum AMA1 to RON2; AlphaScreen AMA1-biotinylated RON2 peptide binding; Potency, µM (highest dose often 58.2 µM), without a hit: top-dose activity change, negative = inhibition, hits mostly inhibitors; actives 0.2% (n = 360,000); AID 720542;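 also: 0% = vehicle wells and -100% = peptide control; nearly all actives have a fitted effect of over 45% in size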
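AMA1 (3D7) with his tag at 25 nM final met compounds first, then biotinylated RON2 peptide at 25 nM; detection used donor plus acceptor beads, 10 µg/mL apiece, read by AlphaScreen after 30 min at room temperature.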
Active calls of the source: *; ? = inconclusive; . = not tested or not shown; [ ] = another dose, or the depositor's remark. Calls follow the shape of the dose curve; as a rule, active = well fitted curve in the direction sought with a large enough effect; inconclusive = small, poorly fitted or top-dose-only effect, or another doubt; inactive = no such curve, though single readings can be large; an effect the other way counts as inactive or inconclusive. Unless noted, % is scaled to controls: 0 for no effect and ±100 for the full control effect; potency is read from the fitted curve at half-maximal effect.

SMILES	HCV inh	AmpC inh no detg	AmpC inh detg	Pf growth 48h	Pf growth 96h	AMA1 RON2 block
COc1ccc(C)cc1S(=O)(=O)N(CC(=O)Nc1cccc([N+](=O)[O-])c1)c1ccc(C)c(C)c1	6%	?	-5%	13µM*	17%	-10%
O=C(Nc1ccc(Oc2nnc(-c3ccccc3)c3ccccc23)cc1)c1ccccc1	-8%	-30%	-17%	10µM*	-7%	1%
CC1CCN(S(=O)(=O)c2ccc(C(=O)Nc3ccccc3-c3nc4ccccc4[nH]3)cc2)CC1	?	?	5%	4.1µM*	7.4µM*	-3%
CC(=O)N1CCc2cc(CNC(=O)Nc3ccc(Br)c(C)c3)ccc21	.	.	-6%	.	.	.
Cc1ccc(-c2ccc(=O)n(CC(=O)N3CCN(c4cccc(C)c4)C(C)C3)n2)cc1 (centres undefined)	?	159%	0%	46%	12µM*	-15%
N=c1n(Cc2ccccc2)c2ccccc2n1CC(O)c1ccccc1 (centres undefined)	?	3%	-15%	2.1µM*	2.3µM*	-10%
COC(=O)c1cc2c(-c3ccccc3)c(C)c3ccccn3c-2c1C(=O)OC	?	71%	-2%	.	?	?
C[C@@]12CCC=C[C@H]1[C@H](c1ccc(/C=C/c3ccccc3)cc1F)N(Cc1ccccc1)C2=O	-5%	17%	-5%	12µM*	?	-9%
Cc1cc(NC(=O)c2ccc3c(c2)OCO3)ccc1NC(=O)c1ccccc1	?	-10%	-13%	45%	-8%	9%
Cn1nc(C(F)(F)F)c(-c2ccc(Br)cc2)c1NC(=O)c1ccco1	?	59%	0%	?	?	-6%
O=C(OCc1cccc(Cl)c1)c1cc([N+](=O)[O-])ccc1N1CCOCC1	10µM*	-14%	-9%	?	12µM*	-28%
O=C(CNC1CC1)Nc1cc(C(F)(F)F)ccc1Cl	7%	-5%	2%	1.2µM*	1.5µM*	-12%
Cc1ccc(/C=C/C(=O)Nc2ccc3nc(N4CCC(C)CC4)cc(C)c3c2)cc1	.	.	6%	.	.	.
O=C1CCC([N+](=O)[O-])C(c2ccc3c(c2)OCO3)N1 (centres undefined)	6%	-7%	0%	19%	10µM*	-11%
CN(C)c1ccc(C(=O)c2ccccc2)cc1	-23%	-20%	2%	.	133%	3%
O=C(NCC(c1ccco1)N1CCCC1)c1ccc(-n2cccn2)cc1 (centres undefined)	?	-4%	.	.	.	16%
CCOC(=O)CN1C(=O)N(c2ccc(C)c(C)c2)S(=O)(=O)c2ccccc21	.	.	-3%	.	.	.
Cc1ccccc1Nc1nc(N)nc(CSc2nc3ccccc3c(=O)n2CCCO)n1	?	92%	?	7.4µM*	.	11%
O=C(NCc1ccc(Cl)cc1Cl)c1cccc(N2CCCS2(=O)=O)c1	.	.	23%	.	.	.
CC(C)C(=O)NN(C(=O)C(C)C)c1nc2ccccc2s1	2%	-7%	3%	-2%	24%	8%
COc1ccc(Cl)cc1S(=O)(=O)Nc1cccc(-c2ccc(N3CCOCC3)nn2)c1	.	.	-4%	.	.	.
Cc1[nH]c2ccccc2c1C(C#N)(C#N)C1C(=O)c2ccccc2C1=O	1%	14µM*	-6%	?	?	-28%
COc1ccccc1N1CCN(C(=O)C(Cc2ccccc2)NC(=O)C2CCCCC2)CC1 (centres undefined)	?	127%	6%	10µM*	0%	-7%
CCOC(=O)c1cc(C#N)c(Oc2cccc(C(F)(F)F)c2)nc1-c1ccccc1	?	-13%	5%	13µM*	?	32%
CCN1C(=NCCN2CCOCC2)N[C@@H](CCc2ccccc2)C(C(=O)OC)=C1C	.	188%	-13%	?	102%	.
SMILES	HCV inh	AmpC inh no detg	AmpC inh detg	Pf growth 48h	Pf growth 96h	AMA1 RON2 block
COc1ccccc1C(=O)N1CCCCC1CCN1CCOCC1 (centres undefined)	.	.	28%	.	.	.
NC1=NC2(CCCCC2)N(c2cccc(Cl)c2)C(N)=N1	19%	-29%	-3%	.	?	8%
O=C(CSc1nc2c(cnn2-c2ccc(F)cc2)c(=O)[nH]1)Nc1ccccc1C(F)(F)F	.	.	-9%	.	.	.
Oc1cc(-c2cccnc2)cc2cccnc12	.	-15%	-7%	7.4µM*	4.1µM*	.
CC(C)N(Cc1nc(-c2ccccc2)no1)C(=O)c1ccc([N+](=O)[O-])cc1	22µM*	16%[2.29 µM]	-13%	5%	13%	-5%
Oc1ccc(CN2CCCc3ccccc32)c2cccnc12	10µM*	-25%	?	13µM*	12%	-54%
CC(=O)NC(c1cccc([N+](=O)[O-])c1)c1c(OC(C)=O)ccc2ccccc12 (centres undefined)	-24%	.	.	.	.	30%
CCc1cc(C(=O)N2CCCC(N3CCN(c4cccc(C(F)(F)F)c4)CC3)C2)n(C)n1 (centres undefined)	10µM*	209%	-3%	?	7%	-4%
COc1cc(NS(=O)(=O)c2ccc(C)cc2C)cc(OC)c1OC	?	-20%	-4%	6.6µM*	3.3µM*	-6%
CC(C)(C)C(=O)N1CCn2c1nc1ccccc12	-8%	-12%	-13%	7%	2.6µM*	-10%
CCOC(=O)C1(CCOc2ccccc2)CCN(CCCn2cccn2)CC1	-11%	54%	-5%	?	?	-10%
COc1ccc(N2CCN(CCCNC(=O)c3nnc(Cc4ccccc4Cl)o3)CC2)cc1	.	.	16%	.	.	.
CN(CCc1ccccn1)C(=O)CCC1CCCN(C(=O)c2ccsc2)C1 (centres undefined)	26%	-3%	-7%	43%	10µM*	-18%
CC(C)C[C@H](NC(=O)c1nc[nH]c1C(=O)N[C@@H](CCCCN)C(=O)OC(C)(C)C)C(=O)OC(C)(C)C	1%	223%	.	.	.	89%
CN(C)S(=O)(=O)c1cccc(-c2csc(N/N=C/c3ccco3)n2)c1	?	-43%	3%	?	-6%	9%
O=C1CSC(c2ccccc2F)N1c1ccccc1F (centres undefined)	6%	-3%	-11%	.	47%	-7%
Cc1cc(C)c2cc(C#N)c(N3CCCC3)nc2c1	?	-16%	0%	-5%	10µM*	73%
CN(CC(=O)Nc1ccc(Br)cc1)S(=O)(=O)c1cccc2nsnc12	.	.	0%	.	.	.
CCN(c1ccccc1)S(=O)(=O)c1ccc(NN)nc1	?	-39%	-6%	13µM*	?	67%
N#Cc1c(NC(=O)CCN2C(=O)c3ccccc3C2=O)oc(-c2ccccc2)c1-c1ccccc1	-27%	-49%	-6%	2%	24%	-6%
COC(=O)COC(=O)CC(CC(N)=O)c1ccccc1 (centres undefined)	8%	-1%	-9%	0%	9.3µM*	-11%
CCn1cc(CN2CCC(C(=O)Nc3cccc(-c4cccc(OC)c4)c3)CC2)cn1	4%	1%	1%	-24%	-15%	-6%

Screening results (PubChem)
